Sampled rows, rich in hits. Any-hit rate of the full collection: about 1.7%.
ABCB6 inh 2 – ABCB6 transporter inhibitors, primary screen, K562-ABCB6 cells, flow cytometry, MLPCN library | fluorescence ratio to DMSO, % at 10 µM | AID 602162, 2011 | hit rate 0.19% among 360,000 | ATP-binding cassette sub-family B member 6 (Homo sapiens), Q9NP58 | K562-ABCB6 porphyrin accumulation, 1 h; stronger effect = lower value;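 active means fluorescence ratio to DMSO below 75%, the collection mean minus 3 SD; inconclusive means too few cells collected in the well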;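 further: signal is porphyrin accumulated inside mitochondria; lower ratio means ABCB6 inhibition with less porphyrin fluorescence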
TLR9-MyD88 inh – inhibitors of TLR9-MyD88 association in cells, primary screen, cell-based, CHO, BLA complementation, fluorescence. Toll-like receptor 9 (Homo sapiens) + Myeloid differentiation primary response protein …. CCF4 FRET ratio. inhibition, % at 4.98 µM. hit rate 0.21% among 340,000;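 active means inhibition above the mean over all tested compounds plus 3 SD, cut at about 21% in these data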
NOD2 RIPK2 PPI – NOD2-RIPK2 binding disruptors in cells, primary screen, fluorescence, CHO cells, BLA complementation; Receptor-interacting serine/threonine-protein kinase 2 (Homo sapiens), O43353; hit rate 0.38% among 360,000; CCF4 ratio; inhibition, % at 4.98 µM; in the data active means inhibition above about 21%
Target sequence (O43353 whole entry, looked up): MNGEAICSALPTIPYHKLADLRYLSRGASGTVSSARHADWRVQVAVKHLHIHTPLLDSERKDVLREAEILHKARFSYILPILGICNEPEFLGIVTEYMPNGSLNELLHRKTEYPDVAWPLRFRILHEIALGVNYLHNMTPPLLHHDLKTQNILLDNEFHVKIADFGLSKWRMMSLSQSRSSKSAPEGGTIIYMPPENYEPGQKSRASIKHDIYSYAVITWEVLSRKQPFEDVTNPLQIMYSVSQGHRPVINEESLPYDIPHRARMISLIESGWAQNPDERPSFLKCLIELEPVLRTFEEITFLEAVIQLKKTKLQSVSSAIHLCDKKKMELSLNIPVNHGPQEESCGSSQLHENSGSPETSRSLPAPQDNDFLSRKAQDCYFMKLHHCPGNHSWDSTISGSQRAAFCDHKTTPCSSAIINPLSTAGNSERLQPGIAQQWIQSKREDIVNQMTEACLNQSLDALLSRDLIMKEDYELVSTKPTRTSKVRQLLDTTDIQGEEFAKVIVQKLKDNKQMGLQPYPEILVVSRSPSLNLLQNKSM
TLR4 MyD88 comp – inhibitors of TLR4-MyD88 association in cells, primary screen, cell-based, HeLa CL3-4, BLA complementation, FRET ratio; Toll-like receptor 4 (Homo sapiens) + Myeloid differentiation primary response protein …; HeLa CL3-4 TLR4/MyD88 BLA complementation; inhibition, % at 8.4 µM; hit rate 0.18% among 200,000; in the data active means inhibition above about 25%
Myeloid diff MLP – induction of myeloid progenitor differentiation, primary screen, cell-based, flow cytometry, MLPCN library; ER-HoxA9 myeloid progenitors, lysozyme-GFP differentiation; calls only at 10 µM; AID 624256, 2012; hit rate 1% among 360,000;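 active means normalized GFP-positive differentiation at or above the plate's own cutoff, the solvent-only control mean plus 3 SD; inconclusive means no clear call, values can overlap the other calls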;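 further: cells exposed to compound for four days before flow analysis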
TLR9-MyD88 cf – TLR9-MyD88 association inhibitors, retest, confirmation, cell-based, CHO, BLA complementation, fluorescence, triplicate | shares compounds with TLR9-MyD88 inh | CCF4 FRET ratio | inhibition, % at 4.98 µM | hit rate 51% among 680;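 active means mean inhibition across three repeats above about 21% taken from the earlier screen, limit read from the data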;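 further: blue over green emission ratio reports constitutive TLR9 MyD88 association via BLA complementation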
BLA counter-1 – beta-lactamase reporter inhibitors in CHO cells, artefact control for TLR9-MyD88 binding inhibitor project, cell-based, fluorescence; inhibition, % at 4.98 µM; AID 540251, 2011; hit rate 7% among 680; CHO-BLA cells, CCF4 FRET ratio, BLA reporter; shares compounds with TLR9-MyD88 inh;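 active means mean inhibition above a 50% cutoff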;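 further: counterscreen of TLR9-MyD88 hits on CMV-driven BLA in CHO-K1 cells; higher means less blue over green ratio so more BLA blockade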
TLR9 CHO tox – CHO cell viability loss – luminescence, single concentration, cytotoxicity control for TLR9-MyD88 binding inhibitor project; hit rate 39% among 680; shares compounds with TLR9-MyD88 inh; AID 588336, 2011; TLR9-MyD88 CHO cells cytotoxicity; inhibition, % at 4.98 µM; in the data active means inhibition above about 11%
NOD2 RIPK2 conf – NOD2-RIPK2 binding disruptors, retest, confirmation, fluorescence, CHO cells, BLA complementation, triplicate. shares compounds with NOD2 RIPK2 PPI. CCF4 FRET. inhibition, % at 4.98 µM. hit rate 70% among 1,200;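 active means mean inhibition across replicates above a set limit taken from the earlier primary screen, cut at about 21% in these data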
BLA counter-2 – counter-screen for NOD2-RIPK2 interaction inhibitors: BLA reporter; shares compounds with NOD2 RIPK2 PPI; CHO BLA reporter, CCF4 FRET ratio, counterscreen; inhibition, % at 4.98 µM; hit rate 57% among 1,200;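 active means mean inhibition above the low-control mean inhibition plus three low-control SD, cut at about 11% in these data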
Numbers stand for hits; – = inactive; ? = inconclusive; · = no result given; + = active, no number.

SMILES	ABCB6 inh 2	TLR9-MyD88 inh	NOD2 RIPK2 PPI	TLR4 MyD88 comp	Myeloid diff MLP	TLR9-MyD88 cf	BLA counter-1	TLR9 CHO tox	NOD2 RIPK2 conf	BLA counter-2
O=C(/C=C/c1cccc(Cl)c1)c1ccc([N+](=O)[O-])o1	–	26	52	·	–	21	–	96	88	19
CC(C)CCN1C(=O)c2cccc3c(N)ccc(c23)C1=O	–	55	70	·	+	33	–	–	64	70
CNC(=O)c1nnsc1S(=O)c1ccc(Cl)cc1 (centres undefined)	–	46	57	–	?	51	–	97	54	28
CN(C(=O)CN1C(=O)c2cccc(N)c2C1=O)C1CCCCC1	–	29	61	·	–	–	–	–	51	49
COC(=O)[C@@]12CCCCN1[C@H](c1ccc(-c3ccccc3)cc1)[C@@H]1C(=O)N(C)C(=O)[C@@H]12	–	–	–	·	–	·	·	·	·	·
COc1ccc(/C=C2\C(=O)NC(=O)c3ccccc32)cc1OC	–	31	–	·	–	54	58	26	·	·
Cc1cc(OCc2cc(C(=O)NC(C)c3c(C)nn(C)c3C)no2)cc(C)c1Cl (centres undefined)	–	–	–	·	–	·	·	·	·	·
OCCN(CCO)c1nc(N2CCCCC2)c2nc(N(CCO)CCO)nc(N3CCCCC3)c2n1	–	25	36	–	–	–	–	–	47	51
Nc1c(C(=O)Nc2ccccc2)sc2nc3c(c(-c4ccco4)c12)CCC3	–	–	–	–	–	·	·	·	·	·
CCOc1ccc2nc(SCC(=O)N3c4ccccc4Sc4ccccc43)sc2c1	–	–	–	–	–	·	·	·	·	·
O=C(O)c1cccnc1SC1CC(=O)N(c2ccccc2)C1=O (centres undefined)	–	–	–	·	–	·	·	·	·	·
CCOC(=O)c1sc(-c2ccc(C(F)(F)F)cc2)nc1O	–	28	25	·	–	–	–	–	65	67
CC(=O)OCCNc1cc(Sc2nc3ccccc3[nH]2)c2nonc2c1[N+](=O)[O-]	–	56	89	–	+	60	–	99	90	38
Oc1ccc(C2C=C(c3ccc(F)cc3)Nc3ncnn32)cc1 (centres undefined)	–	40	50	·	–	–	–	–	37	46
Cc1ccc(C2C=C(c3ccccc3)Nc3ncnn32)cc1 (centres undefined)	–	37	48	·	–	–	–	–	–	18
COc1ccccc1-n1c(SC)nc2c(sc(=S)n2-c2ccccc2)c1=O	–	–	–	·	–	·	·	·	·	·
COc1cc(/C=C/C(=O)/C=C(O)/C=C/c2ccc(O)c(OC)c2)ccc1O	–	28	54	·	–	30	–	–	55	57
O=C(O)c1ccccc1-c1ccccc1C(=O)Nc1ccc2c(c1)C(O)c1ccccc1-2 (centres undefined)	–	–	–	·	–	·	·	·	·	·
O=C(CC1NC2CCCCC2NC1=O)Nc1ccc2c(c1)OCO2 (centres undefined)	–	–	–	–	–	·	·	·	·	·
O=C(CN1C(=O)NC2(CCCC2)C1=O)OCc1cc(=O)n2cc(Br)ccc2n1	–	–	–	·	–	·	·	·	·	·
Cn1/c(=N/N=C/c2ccc([N+](=O)[O-])cc2)sc2ccccc21	·	·	·	–	·	·	·	·	·	·
O=C(COC(=O)c1cc(=O)[nH]c2ccccc12)NCc1ccccc1	–	–	–	·	–	·	·	·	·	·
O=C(CN1C(=O)NC2(CCCCC2)C1=O)Oc1ccc2c(C(F)(F)F)cc(=O)oc2c1	–	43	67	·	–	36	–	–	63	67
CS(=O)(=O)c1nc(-c2ccc(F)cc2)cc(C(F)(F)F)n1	–	40	62	–	–	35	–	97	62	12
O=C(NCc1ccccc1C(F)(F)F)c1cccc2c1C(=O)c1ccc(N3CCC(N4CCCCC4)CC3)cc1S2(=O)=O	–	30	68	·	+	30	–	–	73	70
SMILES	ABCB6 inh 2	TLR9-MyD88 inh	NOD2 RIPK2 PPI	TLR4 MyD88 comp	Myeloid diff MLP	TLR9-MyD88 cf	BLA counter-1	TLR9 CHO tox	NOD2 RIPK2 conf	BLA counter-2
CCc1cc(=O)oc2cc(OC(C)C(=O)N3CC[C@@]4(O)CCCC[C@H]4C3)ccc12 (some centres undefined)	–	·	–	·	–	·	·	·	·	·
O=[N+]([O-])c1ccc(N2N=C(c3ccco3)CC2c2ccccc2)cc1 (centres undefined)	–	38	56	–	–	21	–	–	49	53
NC(=O)N/N=C/c1ccccc1OCC(=O)NCc1ccccc1	–	–	–	–	–	·	·	·	·	·
Cc1ccc(CNC(=O)c2cccc3c2C(=O)c2ccc(N4CCOCC4)cc2S3(=O)=O)cc1	–	–	–	·	–	·	·	·	·	·
COc1ccc(/C=N/Nc2ccc([N+](=O)[O-])cc2)cc1O	–	37	28	·	–	28	–	–	43	47
CCC(C(=O)Nc1ccon1)c1ccccc1 (centres undefined)	–	–	–	·	–	·	·	·	·	·
CCOC(=O)C1=C(C)Nc2sc(C(=O)c3ccc(OC)cc3)c(N)c2C1c1ccc(C(=O)OC)cc1 (centres undefined)	–	44	39	–	–	–	–	–	–	20
CC(C)(C)c1cc(NS(=O)(=O)c2ccc3c(c2)OCCO3)on1	–	–	–	–	–	·	·	·	·	·
CCC1COC(c2cccn2Cc2ccccc2Cl)=N1 (centres undefined)	–	–	–	–	–	·	·	·	·	·
CCCNC(=O)c1nnsc1S(=O)c1ccc(Cl)cc1 (centres undefined)	–	48	80	–	?	49	–	100	85	25
NNC(=O)c1oc2nc(-c3ccc(Cl)cc3)cc(-c3ccccc3)c2c1N	–	24	26	·	+	46	–	–	62	67
Cc1ccc(CNC(=O)c2cccc3c2C(=O)c2ccc(N4CCCCC4)cc2S3(=O)=O)cc1	–	25	27	·	–	–	–	–	31	33
CCS(=O)(=O)c1ncc(Cl)c(C(=O)Nc2ccc(S(=O)(=O)N3CCC(C)CC3)cc2)n1	44.0	57.9	96.5	·	·	48.7	–	98.9	96.0	48.4
Brc1ccc(C2=CC(c3ccco3)n3nnnc3N2)cc1 (centres undefined)	–	–	–	·	–	·	·	·	·	·
